The values that follow come from the supplement of paper PMC6089552.

The whole screen tested about 3,200 compounds, of which about 300 (9.4%) showed activity. What follows is part of a selection rich in actives, with near analogues and random picks from the rest. Unmarked numbers belong to inactive results.

In the assay the test system is A673/TR/shEF. Kind of assay: cell viability (LOESS-normalised, relative to median of negative controls) (log2 ratio); higher = more viable cells (less compound effect), active = hit call of the paper (over 3 MAD below the median). Particulars: treatment time: 72 h. The procedure, abridged: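 Viability of A673/TR/shEF Ewing sarcoma cells was determined by CellTiter-Glo luminescence. The cells, at 1,500 per well in 384-well plates, were grown with or without doxycycline from 24 h before compound addition to switch on EWS-FLI1 shRNA knockdown, then exposed for three days to library compounds at two or more concentrations or to DMSO controls. Signals were LOESS-corrected plate by plate, normalised to the negative-control median and log2-transformed.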

The mark [1] stands for this setting: 0.25 µM, library screen: screen1, EWS-FLI1 expression: high (no doxycycline).
[2] abbreviates: 0.25 µM, library screen: screen1, EWS-FLI1 expression: low (doxycycline-induced shRNA knockdown).
The mark [3] stands for this setting: 2.5 µM, library screen: screen1, EWS-FLI1 expression: high (no doxycycline).
The mark [4] stands for this setting: 2.5 µM, library screen: screen1, EWS-FLI1 expression: low (doxycycline-induced shRNA knockdown).
[5] abbreviates: 0.25 µM, library screen: screen2, EWS-FLI1 expression: high (no doxycycline).
Where [6] appears, read: 0.25 µM, library screen: screen2, EWS-FLI1 expression: low (doxycycline-induced shRNA knockdown).
Where [7] appears, read: 2.5 µM, library screen: screen2, EWS-FLI1 expression: high (no doxycycline).
Setting [8] is: 2.5 µM, library screen: screen2, EWS-FLI1 expression: low (doxycycline-induced shRNA knockdown).
The mark [9] stands for this setting: 0.103 µM, library screen: screen3, EWS-FLI1 expression: high (no doxycycline).
Where [10] appears, read: 0.103 µM, library screen: screen3, EWS-FLI1 expression: low (doxycycline-induced shRNA knockdown).
Setting [11] is: 0.308 µM, library screen: screen3, EWS-FLI1 expression: high (no doxycycline).
The mark [12] stands for this setting: 0.308 µM, library screen: screen3, EWS-FLI1 expression: low (doxycycline-induced shRNA knockdown).
Setting [13] is: 0.926 µM, library screen: screen3, EWS-FLI1 expression: high (no doxycycline).
The mark [14] stands for this setting: 0.926 µM, library screen: screen3, EWS-FLI1 expression: low (doxycycline-induced shRNA knockdown).
Where [15] appears, read: 2.8 µM, library screen: screen3, EWS-FLI1 expression: high (no doxycycline).
Setting [16] is: 2.8 µM, library screen: screen3, EWS-FLI1 expression: low (doxycycline-induced shRNA knockdown).
[17] abbreviates: 8.3 µM, library screen: screen3, EWS-FLI1 expression: high (no doxycycline).
Where [18] appears, read: 8.3 µM, library screen: screen3, EWS-FLI1 expression: low (doxycycline-induced shRNA knockdown).
The mark [19] stands for this setting: 25 µM, library screen: screen3, EWS-FLI1 expression: high (no doxycycline).
Where [20] appears, read: 25 µM, library screen: screen3, EWS-FLI1 expression: low (doxycycline-induced shRNA knockdown).

Take `CC(C)CCC[C@@H](C)[C@H]1CC[C@H]2[C@@H]3CC[C@H]4C[C@@H](O)CC[C@]4(C)[C@H]3CC[C@]12C`: the “cell viability (log2)” value reads like this: under setting [1], 0.0663; under setting [2], 0.113; under setting [3], 0.0848; under setting [4], 0.113.
On to `COC(=O)c1c(Cl)c(Cl)c(C(=O)OC)c(Cl)c1Cl`, for which the “cell viability (log2)” value is, setting by setting: under setting [1], 0.0653; under setting [2], 0.0707; under setting [3], 0.0863; under setting [4], 0.122.
Take `CC1(C)C(=O)C=C[C@@]2(C)C1CC(=O)[C@@]1(C)C3=CC(=O)O[C@@H](c4ccoc4)[C@]3(C)CCC12` (stereo partly specified): the “cell viability (log2)” value was 0.0432 under setting [1], 0.0348 under setting [2], 0.201 under setting [3] and 0.163 under setting [4].
In the case of `CCOC([O-])=Nc1c[n+](N2CCOCC2)no1`, the “cell viability (log2)” value was 0.0951 under setting [1]; 0.0303 under setting [2]; 0.227 under setting [5]; 0.0663 under setting [6]; 0.0784 under setting [3]; 0.0384 under setting [4]. Further, the “cell viability (log2)” value is 0.102 under setting [7] and 0.116 under setting [8].
For `CC1(C)O[C@H]2[C@H](O)C[C@](O)(C(N)=O)C[C@H]2O1`, the “cell viability (log2)” value reads like this: under setting [1], -0.0199; under setting [2], -0.00566; under setting [3], 0.076; under setting [4], 0.0924.
The corresponding values for `Oc1ccc2c(c1)OC[C@]1(O)Cc3cc(O)c(O)cc3[C@H]21` are 0.113, 0.129, 0.0951 and 0.187.
The corresponding values for `NC(C(=O)O)C(O)C(O)C(O)CO` (stereo unspecified) are 0.0607, 0.059, 0.025 and 0.121.
On to `COc1ccccc1NC(=O)C1=C(C)NC(=O)NC1c1ccc(Cl)cc1` (stereo unspecified), for which the “cell viability (log2)” value is 0.0563 under setting [1], 0.0447 under setting [2], 0.0428 under setting [3] and 0.00886 under setting [4].
The corresponding values for `O=C(CSc1nnc(Cc2ccccc2)o1)c1ccc(Cl)cc1` are 0.0547, 0.0748, 0.133 and -0.101.
The corresponding values for `C[C@H]1CC[C@@H](C(C)(C)O)CC2=C1CC[C@@H]2C` are -0.0585, 0.0603, 0.0212 and 0.083.
`C[C@@H](Oc1cc(-c2cnn(C3CCNCC3)c2)cnc1N)c1c(Cl)ccc(F)c1Cl`: the “cell viability (log2)” value under setting [9] is 0.0466; the “cell viability (log2)” value under setting [10] is 0.078; the “cell viability (log2)” value under setting [11] was 0.0248; the “cell viability (log2)” value under setting [12] is 0.0309; the “cell viability (log2)” value under setting [13] is 0.0194; the “cell viability (log2)” value under setting [14] is 0.0561. Besides, the “cell viability (log2)” value is, setting by setting: under setting [15], -0.012; under setting [16], 0.0202; under setting [17], -0.189 (active); under setting [18], 0.0761; under setting [19], -1.08 (active); under setting [20], -0.0839.
In the case of `COC(=O)C1=C(C)N=c2sc(=Cc3cccs3)c(=O)n2C1c1ccc(OC)cc1` (stereo unspecified), the “cell viability (log2)” value under setting [1] was 0.0442, the “cell viability (log2)” value under setting [2] is 0.034, the “cell viability (log2)” value under setting [3] was 0.0701 and the “cell viability (log2)” value under setting [4] is 0.111.
In the case of `CNC(=O)c1cc2c(cn1)[nH]c1ccccc12`, the “cell viability (log2)” value is 0.143 under setting [5], 0.0456 under setting [6], 0.152 under setting [7] and 0.0711 under setting [8].
Consider `CNC(=O)c1ccccc1Sc1ccc2c(/C=C/c3ccccn3)n[nH]c2c1`, for which the “cell viability (log2)” value under setting [9] was -0.00228; the “cell viability (log2)” value under setting [10] was 0.0386; the “cell viability (log2)” value under setting [11] was 0.0978; the “cell viability (log2)” value under setting [12] is 0.044; the “cell viability (log2)” value under setting [13] is 0.0712; the “cell viability (log2)” value under setting [14] is 0.145. In addition, the “cell viability (log2)” value is 0.0241 under setting [15]; 0.188 under setting [16]; -0.181 (active) under setting [17]; 0.195 under setting [18]; -0.513 (active) under setting [19]; -0.0147 under setting [20].
On to `CC(C)=CCC[C@@H](C)[C@H]1CC[C@@]2(C)C3=C(CC[C@]12C)[C@@]1(C)CC[C@H](O)C(C)(C)[C@@H]1CC3`, for which the “cell viability (log2)” value was 0.101 under setting [1], -0.00557 under setting [2], 0.158 under setting [3] and 0.0178 under setting [4].
The corresponding values for `O=C(O)CCCCCCCn1ccnc1` are 0.124, 0.0433, 0.168 and 0.0749.
The corresponding values for `CC1=C(Cl)C(O)=C(Cl)C(=O)C12Oc1cc(O)c(Cl)c(C)c1C2=O` (stereo unspecified) are 0.065, 0.0174, 0.111 and 0.157.
As for `CC(=O)OC12CCCC(C)(CCC3C1CC3(C)C)C2` (stereo unspecified), the “cell viability (log2)” value runs as follows: under setting [1], 0.0248; under setting [2], -0.0723; under setting [3], 0.116; under setting [4], -0.0213.
The corresponding values for `CC(=O)OC1(C)CCC23CC1C(C)(C)[C@@H]2CC[C@H]3C` (stereo partly specified) are 0.0148, 0.0289, 0.15 and 0.0585.
